Reference: PubChem BioAssay AID2238 (Southern Research Specialized Biocontainment Screening …, 2010)
Calls of active or inactive are those of the source. How the calls were made is not given here.

experiment: West Nile virus CPE inhibition, SAR follow-up, cell-based, synthesized analogs (AID 2238); conditions: West Nile virus CPE inhibition in cells; max CPE inhibition: measured here: maximum CPE inhibition observed, at 40 µM, stronger effect = higher value unless noted; series mostly up to 40 µM; CPE inhibition: at the top concentration

Compound | max CPE inhibition | CPE inhibition
COc1ccc(-c2csc(N(CCCN(C)C)C(=O)c3ccccc3C)n2)cc1 | 60.8% [measured here: maximum CPE inhibition observed, at 80 µM, stronger effect = higher value] | 
COc1cccc(C(NC(=O)c2ccccc2)c2ccc3cccnc3c2O)c1 (configuration not stated) | 5.83% [measured here: maximum CPE inhibition observed, at 5 µM, stronger effect = higher value] | -0.16% (inactive)
CC1CCCC(C)N1CCCNC(=O)c1cc2c(s1)-c1ccccc1OC2 (configuration not stated) | 77% [measured here: maximum CPE inhibition observed, at 10 µM, stronger effect = higher value] | 
O=C(CSc1nc2ccccc2c(=O)n1-c1ccc(F)c(Cl)c1)Nc1ccc2c(c1)CCC2 | 65.7% [measured here: maximum CPE inhibition observed, at 20 µM, stronger effect = higher value] | 
Brc1ccc2c(c1)CN1CCCC1=N2 | 54.9% | 
CN(C)CCCNC(=S)N1CCN(c2nc(-c3ccccc3)cs2)CC1 | 55.7% [measured here: maximum CPE inhibition observed, at 20 µM, stronger effect = higher value] | 
O=C(CSc1nc2ccccc2c(=O)n1-c1ccc(F)cc1F)Nc1ccc(N2CCOCC2)cc1 | 58% [measured here: maximum CPE inhibition observed, at 80 µM, stronger effect = higher value] | 
O=C(Nc1nc(-c2ccc(Cl)cc2)cs1)c1cccc(Cl)c1 | 0.85% | 0.85% (inactive)
O=C(CSc1nc2ccccc2c(=O)n1-c1ccc(Cl)cc1)Nc1ccc2c(c1)CCC2 | 45.5% [measured here: maximum CPE inhibition observed, at 20 µM, stronger effect = higher value] | 
CCOC(=O)C1(Cc2ccccc2C(F)(F)F)CCN(C2CCN(C(C)C)CC2)CC1 | 59.8% | 
CN(C)CCCN1c2ccc([N+](=O)[O-])cc2CCc2cc([N+](=O)[O-])ccc21 | 80.3% [measured here: maximum CPE inhibition observed, at 20 µM, stronger effect = higher value] | 
OC1c2cc(Br)ccc2N=C2CCCN21 (configuration not stated) | 79.7% | 
COc1ccc(-c2csc(N(Cc3ccccc3)C(=O)c3ccccc3Cl)n2)cc1 | 2.87% | 2.64% (inactive)
O=C(CSc1nc2ccccc2c(=O)n1-c1ccc(Cl)c(Cl)c1)Nc1ccc2c(c1)CCC2 | 63.1% | 
O=C(CSc1nc2ccccc2c(=O)n1-c1ccc(F)cc1F)Nc1ccc2c(c1)CCC2 | 64.8% [measured here: maximum CPE inhibition observed, at 80 µM, stronger effect = higher value] | 
COc1ccc(-c2csc(NC(=O)c3ccc(Cl)cc3)n2)cc1 | 6.01% | 5.35% (inactive)

Compound | max CPE inhibition | CPE inhibition
Cc1cccc2c1-c1sc(C(=O)NCCCN3CCC(C)CC3)cc1CO2 | 30.6% [measured here: maximum CPE inhibition observed, at 10 µM, stronger effect = higher value] | 
O=C(CSc1nc2ccccc2c(=O)n1-c1ccc(F)cc1)Nc1ccc2c(c1)CCC2 | 65.2% | 
O=C(Nc1nc(-c2ccc(Cl)cc2)cs1)c1ccccc1Cl | 0.4% | 0.16% (inactive)
COc1ccc(-c2csc(NC(=O)c3ccccc3Cl)n2)cc1 | 1.74% | 1.71% (inactive)
CC1CCN(CCCNC(=O)c2cc3c(s2)-c2ccccc2OC3)CC1 | 73.1% [measured here: maximum CPE inhibition observed, at 20 µM, stronger effect = higher value] | 
CCOC(=O)C1(Cc2ccccc2C(F)(F)F)CCN(C2CCN(C(C)=O)CC2)CC1 | 1.58% [measured here: maximum CPE inhibition observed, at 20 µM, stronger effect = higher value] | 0.62% [at 80 µM] (inactive)
O=C(CSc1nc2ccccc2c(=O)n1-c1ccccc1)Nc1ccc2c(c1)CCC2 | 72% | 
O=C(Nc1nc(-c2ccc(Cl)cc2)cs1)c1ccccc1F | 1.34% | 0.47% (inactive)
CCN(CC)CCCNC(=S)N1CCN(c2nc(-c3ccccc3)cs2)CC1 | 76% [measured here: maximum CPE inhibition observed, at 20 µM, stronger effect = higher value] | 
COc1ccc(-c2csc(N(CCCN(C)C)C(=O)c3ccccc3Cl)n2)cc1 | 69.5% | 
Cc1cccc2c(=O)n3c(nc12)CCC3 | 1.97% | 1.97% (inactive)
O=C(CSc1nc2ccccc2c(=O)n1-c1ccccc1F)Nc1ccc2c(c1)CCC2 | 71.6% [measured here: maximum CPE inhibition observed, at 20 µM, stronger effect = higher value] | 
CC1CCCN(CCCNC(=O)c2cc3c(s2)-c2ccccc2OC3)C1 (configuration not stated) | 71.4% [measured here: maximum CPE inhibition observed, at 10 µM, stronger effect = higher value] | 
O=c1c2cc(Cl)cc(Cl)c2nc2n1CCC2 | 1.72% | 0.93% (inactive)
CC1CC(C)CN(CCCNC(=O)c2cc3c(s2)-c2ccccc2OC3)C1 (configuration not stated) | 41.1% [measured here: maximum CPE inhibition observed, at 20 µM, stronger effect = higher value] | 
CCCN1CCN(CCCNC(=O)c2cc3c(s2)-c2c(C)cccc2OC3)CC1 | 42.7% [measured here: maximum CPE inhibition observed, at 10 µM, stronger effect = higher value] | 
